Where “and” joins values, the source holds several entries; their conditions need not be identical. Equal entries are not always repeated. Among all 5,500 compounds or so, about 2,000 (36%) were called active. Roughly 18% stayed inconclusive and do not appear here. No stated cut-off is given here; in the data, active means normalized growth mostly below about 0.91 (no sharp cut-off); inconclusive means no clear call, values can overlap the other calls; inactive means mostly above about 0.92. The list shows a part of the results.
Experiment: chemical genetic growth profiling, strain panel (AID 1159580);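 further: tested at 20 µM; growth read once vehicle control cultures reached saturation at 30 °C; 1 = growth at the plate median or of vehicle wells; lower values mean less growth of the strain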
Settings: S. cerevisiae deletion strains, growth OD

Measured: normalized growth

COc1ccc2cc3[n+](cc2c1OC)CCc1cc2c(cc1-3)OCO2
inactive: locus YAL021C, strain ccr4, hits give low values 0.997 | locus YAL026C, strain drs2, hits give low values 0.99 | locus YAL030W, strain snc1, hits give low values 0.996 | locus YBL061C, strain skt5, hits give low values 0.986 | locus YBR009C, strain hhf1, hits give low values 1 | locus YBR021W, strain FUR4, hits give low values 0.847 | locus YBR023C, strain chs3, hits give low values 0.982 | locus YBR171W, strain sec66, hits give low values 0.983 | locus YBR231C, strain swc5, hits give low values 0.985 | locus YBR279W, strain paf1, hits give low values 0.987 | locus YCL011C, strain gbp2, hits give low values 0.998 | locus YCL016C, strain dcc1, hits give low values 0.982 | locus YCL061C, strain MRC1, hits give low values 1.01 | locus YCL069W, strain vba3, hits give low values 0.999 | locus YCR088W, strain abp1, hits give low values 0.98 | locus YDL005C, strain med2, hits give low values 0.984 | locus YDL040C, strain nat1, hits give low values 0.986 | locus YDL185W, strain tfp1, hits give low values 1 | locus YDR001C, strain nth1, hits give low values 0.981 | locus YDR069C, strain doa4, hits give low values 1 | locus YDR137W, strain rgp1, hits give low values 0.979 | locus YDR159W, strain sac3, hits give low values 1.02 | locus YDR195W, strain ref2 0.977 | locus YDR297W, strain sur2, hits give low values 0.99 | locus YDR334W, strain swr1, hits give low values 0.973 | locus YDR335W, strain msn5, hits give low values 0.967 | locus YDR392W, strain spt3, hits give low values 0.984 | locus YEL003W, strain gim4, hits give low values 0.99 | locus YEL037C, strain rad23, hits give low values 0.981 | locus YEL061C, strain CIN8 (second series), hits give low values 0.993 | locus YER015W, strain faa2, hits give low values 0.991 | locus YER016W, strain bim1, hits give low values 0.981 | locus YER111C, strain swi4, hits give low values 1 | locus YER155C, strain BEM2 (second series), hits give low values 0.968 | locus YER155C, strain BEM2, hits give low values 0.957 | locus YFR010W, strain ubp6, hits give low values 0.992 | locus YGL167C, strain pmr1, hits give low values 0.983 | locus YGL173C, strain kem1, hits give low values 0.989 | locus YGL227W, strain vid30, hits give low values 0.989 | locus YGL240W, strain doc1, hits give low values 0.996 | locus YGL253W, strain hxk2, hits give low values 0.988 | locus YHR013C, strain ard1, hits give low values 0.943 | locus YHR027C, strain rpn1, hits give low values 0.998 | locus YHR142W, strain chs7, hits give low values 0.995 | locus YIL125W, strain kgd1, hits give low values 0.966 | locus YJL092W, strain hpr5, hits give low values 0.982 | locus YJL095W, strain BCK1 (second series), hits give low values 1.01 | locus YJL115W, strain asf1, hits give low values 0.986 | locus YJL129C, strain trk1, hits give low values 0.993 | locus YJL154C, strain vps35, hits give low values 0.974 | locus YJL164C, strain tpk1, hits give low values 0.99 | locus YJL166W, strain qcr8, hits give low values 1.01 | locus YJL187C, strain SWE1, hits give low values 0.989
active: locus YAL013W, strain DEP1, hits give low values 0.509 | locus YBR229C, strain ROT2, hits give low values 0.762 | locus YCL029C, strain bik1, hits give low values 0.379 | locus YDL035C, strain GPR1, hits give low values 0.278 | locus YDL074C, strain BRE1, hits give low values 0.352 | locus YDL101C, strain DUN1, hits give low values 0.569 | locus YDL134C, strain PPH21, hits give low values 0.398 | locus YDL192W, strain arf1, hits give low values 0.436 | locus YDR101C, strain arx1, hits give low values 0.278 | locus YDR150W, strain NUM1, hits give low values 0.681 | locus YDR162C, strain NBP2, hits give low values 0.533 | locus YDR318W, strain mcm21, hits give low values 0.461 | locus YDR388W, hits give low values 0.365 | locus YDR502C, strain sam2, hits give low values 0.345 | locus YEL061C, strain CIN8, hits give low values 0.567 | locus YER110C, hits give low values 0.452 | locus YER167W, strain BCK2, hits give low values 0.467 | locus YGL078C, strain dbp3, hits give low values 0.854 | locus YGL086W, strain mad1, hits give low values 0.394 | locus YGL248W, strain PDE1, hits give low values 0.3 | locus YGR078C, strain PAC10, hits give low values 0.481 | locus YGR135W, strain pre9, hits give low values 0.318 | locus YGR229C, strain SMI1, hits give low values 0.454 | locus YGR252W, strain gcn5, hits give low values 0.604 | locus YHR030C, strain SLT2, hits give low values 0.664 and 0.844 | locus YHR079C, strain IRE1 (second series), hits give low values 0.439 | locus YHR079C, strain IRE1, hits give low values 0.783 | locus YHR094C, strain hxt1, hits give low values 0.689 | locus YHR129C, strain ARP1, hits give low values 0.699 | locus YHR200W, strain rpn10, hits give low values 0.518 | locus YIL066C, strain RNR3, hits give low values 0.373 | locus YIL073C, strain SPO22, hits give low values 0.209 | locus YIR030C, strain dcg1, hits give low values 0.521 | locus YJL095W, strain BCK1, hits give low values 0.417 and 0.79 | locus YJL134W, strain LCB3, hits give low values 0.874 | locus YJL168C, strain set2, hits give low values 0.826 | locus YJL187C, strain SWE1 (second series), hits give low values 0.291 | locus YJR043C, strain POL32, hits give low values 0.482 | locus YJR066W, strain TOR1, hits give low values 0.765
